Assay results as given in PubChem BioAssay AID624483 (NMMLSC, 2012).
Screen size: about 360,000 compounds; about 11,000 (3.1%) were called active. Not shown: some 2% with an inconclusive outcome. This excerpt belongs to a sample that is enriched for actives. A number with no mark means an inactive call. Cut-off read from the data, not from the text of the source: active = fluorescence intensity above about 16000; inconclusive = no clear call, values can overlap the other calls; inactive = below that.

Experiment: counter-screen for toxin protease inhibitors: compound fluorescence, primary screen, artefact control for toxin protease inhibitor project, biochemical, multiplex microsphere, HTS (AID 624483)
Settings: compound autofluorescence counterscreen, microsphere flow cytometry; active compounds read high

| Structure (SMILES) | fluorescence intensity |
| --- | --- |
| CCOc1cccc(=O)c2c(C)n(CC3CCCO3)c(C)c12 (centres undefined) | 22100 (active) |
| C=CCn1c(SCc2csc(C)n2)nc2scc(-c3ccc(C)o3)c2c1=O | 21100 (active) |
| O=C(NNc1cc(Cl)ccc1Cl)c1cccnc1Cl | 4240 |
| Cc1noc(C)c1C(=O)N1CCC1(C)C(=O)NS(=O)(=O)c1ccc(C#N)cc1 (centres undefined) | 3990 |
| COC(=O)c1ccc2nc(-c3ccccc3)c(Cc3ccc(OC)cc3C)n2c1 | 7120 |
| COc1ccc(-c2nnc(-c3ccc4ccccc4c3)o2)cc1 | 3860 |
| CN(C(=O)Cn1nnc(-c2ccc(F)cc2)n1)C1CCS(=O)(=O)C1 (centres undefined) | 6480 |
| O=C(CSc1nnc(Cc2ccccc2)n1-c1ccccc1)N1CCOCC1 | 16700 (active) |
| Cc1ccc(C(=O)N2CCCC2)c(F)c1F | 24700 (active) |
| CCCCn1c(SCC(=O)N2CCOCC2)nc2c1c(=O)n(C)c(=O)n2C | 5590 |
| C=CCn1c(SCC(=O)NCc2ccccc2)nnc1-c1cc(Br)ccc1O | 20700 (active) |
| O=C(NC1CCCC1)C(c1ccccn1)N(C(=O)c1csnn1)C1CCCC1 (centres undefined) | 3210 |
| COC(=O)[C@]12CCCCC=C1N(Cc1ccccc1)C(=O)[C@H](CC(=O)NCc1ccc(C)o1)C2 | 5960 |
| CCC(C)N(C)C1CCN(C(=S)Nc2ccc(OC)cc2)CC1 (centres undefined) | 4340 |
| O=C1OC(NC(=O)c2ccccc2)C(N2CCOCC2)=C1Cl (centres undefined) | 21900 (active) |
| Cc1cc(Br)cn2c(Cc3ccccc3C(F)(F)F)c(-c3ccc(Cl)cc3)nc12 | 5850 |
| COC(=O)c1ccc(CN2CCC(CO)(Cc3ccc(OC)cc3)CC2)cc1 | 3600 |
| O=C(CSc1nnc(COc2ccc(Cl)cc2)n1Cc1ccco1)N1CCNC1=O | 5560 |
| Cc1cc(C)c(S(=O)(=O)NCC2CCC(C(=O)NCc3ccc4c(c3)OCO4)CC2)c(C)c1 (centres undefined) | 8390 |
| Cc1nc2nc(C)c(CCC(=O)N3CCN(c4ccccc4)CC3)c(C)n2n1 | 8430 |
| O=S(=O)(NCc1cccnc1)c1ccc(Cl)nc1 | 2520 |
| CC(C)Cn1cnc2c1c(=O)n(CC(O)c1ccccc1)c(=O)n2CC(C)C (centres undefined) | 16100 (active) |
| Cc1cc(Br)ccc1NC(=O)CCCOc1cc(=O)n(C)c2ccccc12 | 3350 |
| CC(C)n1c(NCc2c[nH]c3ccccc23)nc2ccccc21 | 2940 |

| Structure (SMILES) | fluorescence intensity |
| --- | --- |
| Cc1cc(N2CCN(S(=O)(=O)c3ccc(C)c(C)c3)CC2)c2ccccc2n1 | 23300 (active) |
| CN1CCN(c2ccc3c(c2)OC[C@H](Cc2ccccc2)NS3(=O)=O)CC1 | 5440 |
| CC(=O)c1ccc(NC(=O)Cn2c(=O)oc3ccccc32)cc1 | 3040 |
| COc1ccccc1CNC(=O)c1cc(-c2cc(Cl)ccc2C)n[nH]1 | 3000 |
| CC(NC(=O)c1ccco1)C(=O)Nc1nc(-c2ccccn2)cs1 (centres undefined) | 20700 (active) |
| COc1ccc(-c2cc(-c3ccc(N)cc3)nc(N)c2C#N)cc1OC | 4760 |
| O=C(c1ccco1)N1CCN(C(=S)Nc2cc(F)cc(F)c2)CC1 | 5420 |
| CCCCSc1nnc(-c2ccc(C)cc2)o1 | 11000 |
| CCCc1nc2c([nH]1)C(c1cccnc1)C(C#N)=C(N)O2 (centres undefined) | 7630 |
| CCc1ccc(C(=O)COC(=O)c2ccco2)cc1 | 5070 |
| C[C@H](NC(=O)C1CCN(S(=O)(=O)c2ccccc2)CC1)C(=O)NCc1ccccc1 | 5500 |
| CC(=O)N(C1=NCCCS1)c1ccccc1F | 24900 (active) |
| CCOC(=O)C1(C)NC(c2ccco2)C2C(=O)N(c3ccccc3)C(=O)C21 (centres undefined) | 4000 |
| CC(C)c1ccc(NC(=O)COC(=O)c2ccc(CN3CCCC3=O)cc2)cc1 | 3760 |
| Cc1c(C(=O)NCC2CC2)sc(=O)n1Cc1cccc(F)c1 | 5240 |
| CCOC(=O)c1cc(NC(=O)c2ccc(Cl)cc2)c(=O)oc1-c1ccccc1 | 5720 |
| Cc1nnc(Sc2nc3c(c(=O)[nH]c(=O)n3C)n2Cc2ccccc2)s1 | 5620 |
| O=C(Nc1ccc(Cl)cn1)c1ccccc1-c1ccccc1 | 3610 |
| Cc1ccc(C(=O)c2ccc(N3CCN(C)CC3)c([N+](=O)[O-])c2)cc1 | 2490 |
| CC(C)C[C@H]1CN([C@@H](Cc2ccccc2)CN2CCC[C@@H]2CN2C(=O)C(=O)NC[C@@H]2Cc2ccc(O)cc2)C(=O)C(=O)N1CCc1ccccc1 | 5350 |
| Cc1ccc(S(=O)(=O)N(CC(O)CN2CCCCC2)c2cccc([N+](=O)[O-])c2)cc1 (centres undefined) | 3000 |
| N#C/C=C\Oc1ccc(Cl)cc1N | 23100 (active) |
| Oc1ccc(-n2nnnc2SCc2c(F)cccc2Cl)cc1 | 3260 |
| CCc1nc2c(OCc3cccc(OC)c3)cccn2c1N(C)C(=O)C(C)C | 4100 |

| Structure (SMILES) | fluorescence intensity |
| --- | --- |
| CCOc1ccc(NC(=O)CC2NCCNC2=O)cc1 (centres undefined) | 4570 |
| c1ccc(COc2ccccc2CNCc2cccnc2)cc1 | 7500 |
| COc1ccc(S(=O)(=O)Nc2c(C)n(C)n(-c3ccccc3)c2=O)cc1 | 16100 (active) |
| C[C@H](CO)N1C[C@H](C)[C@@H](CN(C)Cc2ccc(-c3ccccc3)cc2)Oc2ccc(NC(=O)Cn3cnnn3)cc2C1=O | 3780 |
| O=C(NCCCn1ccnc1)c1cc(-c2ccccc2)on1 | 3190 |
| CC(=O)OCC(C)n1c(=O)c2ccccc2n1C(C)=O (centres undefined) | 6200 |
| Oc1ccc(CNc2ccccc2O)cc1 | 3590 |
| CC(C)(C)Cc1c(C2CCCCC2)nc2ccc(Br)cn12 | 5440 |
| COc1ccc(C(c2nnnn2C2CCCCC2)N2CCN(c3ccccc3F)CC2)cc1 (centres undefined) | 2590 |
| NC(=O)c1sc2nc3c(c(-c4ccccc4)c2c1N)CCC3 | 24800 (active) |
| CC(C)(C)NC(=O)C(=O)NCc1ccncc1 | 2060 |
| Cc1ccccc1-n1c(C)cc(/C=C2\NC(=O)NC2=O)c1C | 17400 (active) |
| COc1cc(/C=N/N2CCN(c3ccccc3)CC2)ccc1OC(C)=O | 4030 |
| O=c1[nH]cccc1-c1nc2ccccc2n1Cc1ccc(Cl)cc1 | 4020 |
| CC(C(=O)O)n1cnc2sc3c(c2c1=O)CCCC3 (centres undefined) | 4940 |
| N#C/C(=C\c1cccnc1)C(=O)Nc1ccc(SC(F)F)cc1 | 3830 |
| C/C(=N/OC(=O)c1c(-c2c(F)cccc2Cl)noc1C)c1cnccn1 | 3970 |
| CCOC(=O)[C@]12CCC=C1N(CCC1=CCCCC1)C(=O)[C@H](CC(=O)NCc1ccc(C)o1)C2 | 5770 |
| OC(c1ccccc1)c1nc(-c2cnc3ccccc3c2)cs1 (centres undefined) | 3830 |
| CCOC(=O)c1c(C)n(C)c2ccc(OC)c(NS(=O)(=O)CC)c12 | 2300 |
| CCOCCCN(C(=O)Cn1nnc(-c2ccc(OC)c(OC)c2)n1)C(CC)C(=O)NC1CCCC1 (centres undefined) | 3360 |
| C/C(COc1ccccc1)=N\NC(=O)c1nnn(-c2nonc2N)c1-c1ccc(C)cc1 | 2830 |
| CCOC(=O)CN1C(=O)C(=O)c2cc(C)ccc21 | 3160 |
| Cc1ccccc1S(=O)(=O)NC(=O)C1(C)CCN1C(=O)Cc1ccc(Cl)cc1Cl (centres undefined) | 3450 |

| Structure (SMILES) | fluorescence intensity |
| --- | --- |
| Cc1noc(NS(=O)(=O)c2ccc(N3CC(O)=C(c4ccccc4)C3=N)cc2)c1C | 2440 |
| CCc1nc2c(OCCOc3ccccc3)cccn2c1N(C)C(=O)c1ccccc1F | 3430 |
| Cc1c(C(=O)NCc2ccc(C#N)cc2)sc(=O)n1Cc1ccc(C(=O)N(C)C)cc1 | 4330 |
| COc1cccc(NC(=O)C2(C)CCN2Cc2ccccc2Cl)c1 (centres undefined) | 3880 |
| NC(=O)CSc1c[nH]c2ccccc12 | 20300 (active) |
| CCCOc1ccccc1C1CC(=O)Nc2cc3c(cc21)OCO3 (centres undefined) | 3540 |
| COc1ccccc1NC(=O)C1=C(C)Nc2nnnn2C1c1cccc(Br)c1 (centres undefined) | 20400 (active) |
| COc1c(F)c(F)c(C(=O)O)c(Nc2ccccc2C)c1F | 21400 (active) |
| Cc1ccc(-n2c(C)cc(C(=O)CSc3nnc4ccccn34)c2C)cc1 | 2510 |
| CC1(C(=O)NCC2CCOCC2)Cc2c(-c3cccc(C(N)=O)c3)ccnc2O1 (centres undefined) | 4060 |
| O=C(CC(=O)N/N=C\c1ccc(F)cc1)NCCc1ccccc1 | 3990 |
| Cc1ccc(NC(=O)COc2ccc(/C=N\NC(=O)c3cccnc3)cc2)cc1C | 4500 |
| Cc1onc(-c2c(F)cccc2Cl)c1C(=O)OCC(=O)N1C(C)CCCC1C (centres undefined) | 3180 |
| C=CCN1C2CCCC1CC(NC(=S)Nc1cccc(OC)c1)C2 (centres undefined) | 4340 |
| O=C(Nc1cccc2ccccc12)c1[nH]c(-c2ccccc2)c2c1C(=O)N(C1CC1)C2=O | 5310 |
| CC1CCc2c(nc3ncnn3c2Nc2ccc(OC(F)(F)F)cc2)C1 (centres undefined) | 5260 |
| Cc1ccc(-c2nc(C)sc2CC(=O)OCC(=O)Nc2c(F)cccc2F)cc1 | 2600 |
| CCn1c(O)c(N=NC(=O)c2cccc(S(=O)(=O)N3CCCCC3)c2)c2ccccc21 | 2120 |
| CCOC(=O)c1[nH]c(C)c(C(=O)OCC(=O)N2c3ccccc3CC2C)c1C (centres undefined) | 19700 (active) |
| COc1ccc(C(=O)NCC[N+](C)(C)C)cc1 | 5780 |
| COC(=O)c1sccc1NS(=O)(=O)c1ccc(F)cc1F | 3170 |
| O=S(=O)(NCCNS(=O)(=O)c1ccccc1)c1ccccc1 | 22900 (active) |
